Source: PubChem BioAssay (NCATS)
Inconclusive results are not listed. The source made the active and inactive calls. Calls come from the whole dose curve; as a rule, active = well fitted inhibition curve with a large enough effect; inconclusive = small, poorly fitted or top-dose-only effect; inactive = flat fitted curve, though single readings scatter.

Assays:
Assay in all cases: qHTS profiling for inhibitors of Plasmodium falciparum proliferation (AID 504749); note: nearly all actives have a fitted effect of over 60% in size
Settings in all cases: P. falciparum in erythrocytes, SYBR Green DNA, 72 h; series mostly up to 28.7 µM
CP250 = test system: CP250
Outline: (§1)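 Three-day growth assay of blood-stage parasites in erythrocytes (0.3% parasitemia, 2.5% hematocrit) at 37 C, 5% CO2, quantified by SYBR Green DNA staining after overnight detergent lysis.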

CP252 = test system: CP252
Outline: as §1

CP256 = test system: CP256
Outline: as §1

CP260 = test system: CP260
Outline: as §1

CP262 = test system: CP262
Outline: as §1

CP265 = test system: CP265
Outline: as §1

CP266 = test system: CP266
Outline: as §1

CP268 = test system: CP268
Outline: as §1

CP269 = test system: CP269
Outline: as §1

CP286 = test system: CP286
Outline: as §1

CP291 = test system: CP291
Outline: as §1

CP297 = test system: CP297
Outline: as §1

CP305 = test system: CP305
Outline: as §1

CP315 = test system: CP315
Outline: as §1

CP325 = test system: CP325
Outline: as §1

CP329 = test system: CP329
Outline: as §1

CP335 = test system: CP335
Outline: as §1

DFO2036 = test system: DFO2036
Outline: as §1

DIV14 = test system: DIV14
Outline: as §1

DIV17 = test system: DIV17
Outline: as §1

Measured: Potency

O=C1CN(O)C(c2ccccc2)=c2cc(Cl)ccc2=N1
inactive: all assays above

CCCCCCCCOC(=O)c1ccccc1C(=O)OCCCCCCCC
inactive: all assays above

O=C(O)C(Cl)(Cl)Cl
inactive: all assays above

CCOC(=O)c1ccccc1C(=O)OCC
inactive: all assays above

CC(C)(O)C1C2OC(=O)C1C1(O)CC3OC34C(=O)OC2C14C (stereo unspecified)
inactive: all assays above

C=CCN1CCC23c4c5ccc(O)c4O[C@H]2C(=O)CC[C@@]3(O)C1C5 (stereo partly specified)
inactive: all assays above

COc1ccc(OC)c(C(O)C(C)N)c1 (stereo unspecified)
inactive: all assays above

Oc1cc(Cl)c(Cl)cc1Cl
not listed: DIV14 | DIV17
inactive: all other assays above

FC(F)OC(F)(F)C(F)Cl (stereo unspecified)
inactive: all assays above

O=c1[nH]c(=O)n(Cl)c(=O)n1Cl
inactive: all assays above

[O]=[Cd]
inactive: all assays above

ClC=C(Cl)Cl
inactive: all assays above

CCC(=O)O[C@@](Cc1ccccc1)(c1ccccc1)[C@@H](C)CN(C)C
not listed: DIV14 | DIV17
inactive: all other assays above

CC[N+](C)(CC)CCOC(=O)C(O)(c1ccccc1)c1ccccc1
inactive: all assays above

CCCCNCC(O)c1ccc(O)cc1 (stereo unspecified)
inactive: all assays above

CNC(=O)OCC[N+](C)(C)C
inactive: all assays above

O=S(=O)(O)c1cc(O)ccc1O
inactive: all assays above

O=Cc1ccco1
inactive: all assays above

Cn1sc(Cl)cc1=O
inactive: all assays above

COC1=CC=C2[C@H]3Cc4ccc(OC)c5c4[C@@]2(CCN3C)[C@H]1O5
inactive: all assays above

CCC1(C)CC(=O)NC(=O)C1
inactive: all assays above

O=[N+]([O-])c1ccc(F)c([N+](=O)[O-])c1
inactive: all assays above

CC(=O)OC1CN2CCC1CC2 (stereo unspecified)
inactive: all assays above

S=C=S
inactive: all assays above

ClCC1CO1 (stereo unspecified)
inactive: all assays above

O=C1CCO1
inactive: all assays above

O=C(OCCN1CCCCC1)C(O)(c1ccccc1)c1ccccc1
inactive: all assays above

CC(Cc1ccccc1)NC=O (stereo unspecified)
inactive: all assays above
